# Bioassay records from PubChem BioAssay.
# Hits are enriched below; roughly 3% of the tested compounds scored in any of these assays.
# TWEAK Fn14 block: TWEAK-Fn14 signaling inhibition; TWEAK-stimulated Fn14 reporter cells, luciferase luminescence, 8 h; 360,000 compounds, 2% hits; inhibition, % at 10 µM; in the data active means inhibition above about 50%
# LMP1 NFkB inh: Epstein-Barr LMP1 NF-kappaB reporter inhibition; 350,000 compounds, 0.69% hits; LMP1-induced NF-kappaB luciferase reporter cells, luminescence; inhibition, % at 12.5 µM; in the data active means inhibition above about 41%;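 further: 0% = neutral control wells and 100% = reference inhibitor control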
# MITF act: activators of MITF-driven TRPM1 promoter activity in SK-MEL-5 cells; SK-MEL-5 TRPM1-promoter luciferase, 24 h; % of positive control, neutral wells = 0; activation, % at 12.5 µM; 300,000 compounds, 0.75% hits; AID 588334;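 active means mean activation of at least 80% with every replicate also reaching 80%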;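 further: 0% = neutral control wells and 100% = parthenolide positive control wells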
# TRPM1 prom inh: inhibitors of MITF-driven TRPM1 promoter in melanoma cells; SK-MEL-5 TRPM1 promoter luciferase, 24 h; inhibition, % at 12.5 µM; 330,000 compounds, 0.83% hits; AID 488899;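 active means mean inhibition across replicates of 60% or more, whatever share of single replicates reaches that level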
# LGR2 antag: Drosophila LGR2 receptor signaling inhibition. HEK293 LGR2, CRE-luciferase, bursicon-stimulated, 4 h. 380,000 compounds, 0.35% hits. AID 720647. inhibition, % at 9.99 µM;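 active means drop in luminescence signal, shown as inhibition above about 50% in the replicate tests, limit read from the data, passing the limit was not always enough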;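 further: agonist challenge used bursicon conditioned medium at about half maximal strength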
# TROY NFkB inh: TROY signaling inhibition; inhibition, % at 10 µM; AID 1347056; Q293 LMP1-TROYcd NF-kB luciferase reporter, 4 h; 360,000 compounds, 0.98% hits;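 active means compounds whose plate-normalised and pattern-corrected inhibition of the luciferase reporter signal at the single screening dose is 50% or more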
# * hit, by the source's call; ? = inconclusive; / = not tested or not shown; ! = not confirmed by another sample.
SMILES,TWEAK Fn14 block,LMP1 NFkB inh,MITF act,TRPM1 prom inh,LGR2 antag,TROY NFkB inh
C=CCN1C(=O)/C(=C/c2ccc(OC(C)=O)c(OCC)c2[N+](=O)[O-])SC1=S,59.9*,4.6,-22.5,23.4,20.1,43.0
C=C(CN(C)C)C(=O)c1ccc(C)cc1C,46.2,-8.5,/,108.9*,5.6,-20.2
N#C[C@H]1[C@H](c2ccc(C3=CCCCC3)cc2)[C@@H](CO)N1C(=O)NC1CCCCC1,/,/,/,/,-5.2,/
C[C@H]1CN([C@@H](C)CO)C(=O)c2cc(NC(=O)CCN3CCOCC3)ccc2O[C@@H]1CN(C)C(=O)Nc1ccc(F)cc1,/,/,/,/,2.8,/
COC(=O)c1ccc(/C=C2/SC(=S)N(CCCC(=O)Nc3ccccn3)C2=O)cc1,9.2,22.6,4.0,-2.4,-13.6,27.6
Cc1cc2c(cc1C)CSC(c1ccc(O)cc1)SC2,55.3*,-8.1,1.2,-2.2,-0.4,33.5
O=Cc1ccc(O)c2ncccc12,16.9,59.4*,-61.8,63.0*,/,-11.6
CCCCNC1=CC(=O)C(NCCCC)=CC1=O,-9.6,-2.1,-3.5,4.7,14.7,-5.4
CC(=O)NC[C@@H]1[C@@H](c2ccc(-c3cccnc3)cc2)[C@@H](CO)N1C(=O)C1CCC1,/,/,/,/,0.5,/
COc1ccc2cc(-c3cc(C(=O)OCC(=O)Nc4c(C)n(C)n(-c5ccccc5)c4=O)c4ccccc4n3)ccc2c1,60.4*,57.5*,11.4,-11.2,?,-49.1
C[C@@H]1CN([C@H](C)CO)C(=O)c2cc(/C=C/c3ccccc3)cnc2O[C@H]1CN(C)Cc1ccncc1,/,/,/,/,13.1,/
O=C(Nc1nccs1)c1ccc(-c2ccc(Cl)cc2)o1,22.7,-36.4,108.9*,-122.5,-84.8,-53.0
CC(=O)[C@@]1(O)C(C)CC2C3C=C(C)C4=Cc5c(cnn5-c5ccccc5)C[C@]4(C)C3C(O)C[C@@]21C (stereo partly specified),-35.3,-185.4,-4.7,0.6,11.5,52.8*
Cc1cc(=O)[nH]c(N/N=C/c2ccc(C)o2)n1,2.9,48.4*,-4.1,2.3,-6.0,4.1
Cc1nc2cc(OCc3cc(C(=O)NC(C)c4cnn(C)c4)no3)ccc2s1 (stereo unspecified),-7.3,6.1,30.1,-31.6,6.2,-37.1
Cc1ccc(C(=O)O/N=C(\N)c2ccccc2)c(Cl)c1,96.1*,34.9,/,51.0,97.1*,81.9*
C[C@@H]1CN([C@H](C)CO)C(=O)c2cc(C#Cc3ccncc3)cnc2O[C@H]1CN(C)CC1CCOCC1,/,/,/,/,-0.8,/
COc1cccc(N2CCN(C(=O)CC(C)(C)CC3=NS(=O)(=O)c4ccccc4N3)CC2)c1,14.9,8.2,4.1,-1.8,-2.6,8.7
CC(=O)Nc1ccc(C=NNc2nnc(NN=Cc3ccc(NC(C)=O)cc3)c3ccccc23)cc1,56.4*,44.5*,1.9,-0.7,?,38.1
O=C(CSc1nnc(NC(=O)c2ccc3c(c2)OCO3)s1)NCc1ccco1,60.8*,47.8*,-4.9,3.8,60.0*,1.0
CN1CCN(C(=O)C[C@@H]2C[C@H]3c4cc(NC(=O)Nc5ccc(F)cc5)ccc4O[C@H]3[C@@H](CO)O2)CC1,/,/,/,/,-10.0,/
COc1cc(-c2noc(C)c2-c2ccc(N(C)C)nc2)cc(OC)c1OC,8.1,11.7,-58.6,?,-2.2,7.2
Cc1ccccc1NC(=O)C(=Cc1ccc(C(=O)O)cc1)C(=O)Nc1ccccc1C,77.9*,8.8,-49.3,48.0,26.7,16.5
O=C(C[C@H]1C[C@H]2c3cc(NC(=O)C4CCC4)ccc3O[C@H]2[C@@H](CO)O1)NCc1ccc(-c2ccccc2)cc1,/,/,/,/,-3.9,/
O=C(CCN1C(=O)C2CCCCC2C1=O)Nc1nc2c(F)cc(F)cc2s1 (stereo unspecified),1.5,-23.9,89.7*,-91.1,-47.9,-12.4
SMILES,TWEAK Fn14 block,LMP1 NFkB inh,MITF act,TRPM1 prom inh,LGR2 antag,TROY NFkB inh
CC1(C)CC(=O)C2=C(C1)N=C1c3ccccc3C(=O)C1C2c1ccc(Cl)cc1 (stereo unspecified),66.5*,7.0,-21.3,20.1,/,26.2
Cc1nc2c(c(=O)c3ccccc3n2C)c(=O)n1C1CCCCCC1,-11.2,-4.5,/,-36.0,/,-30.2
COc1ccc(NC(=O)Nc2cc(C)ccc2F)cc1,-14.2,-34.7,100.7*,-97.3,-85.1,-58.8
Cc1ccc(C(=O)c2ccccc2C(=O)OCC(=O)Nc2ccc(SC(F)F)cc2)cc1,53.2*,2.9,16.0,-13.6,3.4,22.0
CC(=O)c1c(C)nn(-c2ccccc2)c1C,2.8,36.5,/,-3.5,-4.0,-3.8
C=CCN1CCN(C(=O)CCc2ccccc2)CC1,-1.1,86.7*,-14.7,14.8,4.1,7.5
COc1cc(CNCCc2c[nH]c3ccccc23)ccc1OCc1ccccc1F,-17.1,11.7,1.3,2.4,-3.1,-6.4
C[C@H](CO)N1C[C@H](C)[C@H](CN(C)CC2CCCCC2)Oc2ccc(NC(=O)Nc3cccc4ccccc34)cc2C1=O,/,/,/,/,5.8,/
CCc1nc(Nc2ccncc2)c2oc3ccccc3c2n1,-64.7,-27.6,-3.1,3.4,-14.0,-14.6
COc1ccc(/C=C/C(=O)Nc2ccccc2C(F)(F)F)cc1OC,-10.4,7.9,18.9,-15.3,-24.4,-40.4
COC(=O)C1=C(C)N(Cc2ccccc2)C(=NCc2cccc(Cl)c2)N[C@H]1c1cccc(F)c1,-20.3,8.8,-93.6,94.8*,/,7.2
CC(C)CC(NC(=O)C1CCC(C)CC1)C(=O)Nc1ccc2c(c1)OCCO2 (stereo unspecified),68.3*,2.8,-8.1,7.3,-8.7,30.6
CCN1CCN(c2oc(/C=C/c3ccccc3)nc2C#N)CC1,21.2,4.7,27.2,-27.0,-9.4,52.6*
COc1ccc(NC(=O)Nc2ccc(F)c(Cl)c2)cc1,-20.5,-27.3,127.1*,-126.4,-81.8,-35.1
Brc1ccc(-c2csc(N3CCOCC3)n2)cc1,-2.6,-41.6,79.7,-74.9,-26.9,-38.6
CCOC(=O)c1cc([N+](=O)[O-])cc([N+](=O)[O-])c1Sc1ncnc2nc[nH]c12,0.2,-5.3,/,106.6*,-8.8,-13.4
O=C(Nc1ccc(CN2CCOCC2)cc1)c1ccc(-c2ccc(Br)cc2)o1,27.5,-1.0,2.3,-0.3,-0.7,52.9*
COc1ccc(Br)cc1/C=C/C(=O)Nc1ccc2ccccc2c1,-12.5,-10.7,11.6,-10.3,4.6,-48.4
NNc1nc(-c2ccccc2)nc2sc3c(c12)CCCC3,79.2*,-8.0,15.6,-17.1,7.1,72.4*
N#C/C(=C/c1ccc(Sc2nc3ccccc3[nH]2)o1)c1cccc(Br)c1,39.4,1.4,-8.1,9.1,/,67.5*
CO[C@@H]1CN(C)C(=O)c2cc(NC(=O)C3CCC3)ccc2OC[C@H](C)N(Cc2ccccn2)C[C@@H]1C,/,/,/,/,-10.9,/
Cc1ccc(S(=O)(=O)N(C)C[C@H]2OCCCC[C@@H](C)Oc3ccc(N(C)C)cc3C(=O)N([C@@H](C)CO)C[C@H]2C)cc1,/,/,/,/,-7.3,/
Cc1ccc(S(=O)(=O)c2ccc([N+](=O)[O-])o2)cc1,102.2*,?,-95.6,95.5*,?,58.6*
CCC1CCCCN1C(=S)NN=C(C)c1ccccn1 (stereo unspecified),/,/,/,/,15.3,/
C[C@H]1CN([C@@H](C)CO)C(=O)CCCn2nncc2CO[C@@H]1CN(C)C(=O)Nc1cccc2ccccc12,53.3*,2.9,/,/,-11.0,47.8
